Hit rate of the full screen: of about 16,000 compounds, about 2,600 (16%) were called active. Roughly 20% stayed inconclusive and do not appear here. The list is a sample of the results. A number with no mark means an inactive call. Calls follow the shape of the dose curve; as a rule, active = well fitted curve in the direction sought with a large enough effect; inconclusive = small, poorly fitted or top-dose-only effect, or effect the other way; inactive = no such curve, though single readings can be large or run the other way.
Biological target: Cytochrome P450 2D6 (Homo sapiens) (UniProt P10635)
Sequence (P10635 whole entry, looked up): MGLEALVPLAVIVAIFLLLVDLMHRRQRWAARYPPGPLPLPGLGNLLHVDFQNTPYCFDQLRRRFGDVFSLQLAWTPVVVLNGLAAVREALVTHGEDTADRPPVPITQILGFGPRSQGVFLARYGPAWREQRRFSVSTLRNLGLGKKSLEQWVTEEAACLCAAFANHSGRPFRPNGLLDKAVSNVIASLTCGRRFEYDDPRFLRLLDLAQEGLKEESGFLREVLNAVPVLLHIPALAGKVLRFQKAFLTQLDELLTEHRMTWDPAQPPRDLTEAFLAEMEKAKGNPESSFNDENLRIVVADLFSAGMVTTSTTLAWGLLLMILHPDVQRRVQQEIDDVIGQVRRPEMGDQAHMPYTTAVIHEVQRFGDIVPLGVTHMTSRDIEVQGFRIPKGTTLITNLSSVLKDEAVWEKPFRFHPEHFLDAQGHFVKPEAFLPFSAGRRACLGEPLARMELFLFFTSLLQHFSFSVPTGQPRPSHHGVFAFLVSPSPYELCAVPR
Test: Cytochrome panel assay with activity outcomes
Settings: recombinant CYP, pro-luciferin dealkylation, luminescence, p450-cyp2d6; series mostly up to 57.1 µM
% is scaled to controls: 0 for no effect and ±100 for the full control effect.

Compound | activity, negative = inhibition | AC50
CC1CCN(CC[C@@H]2CCCN2S(=O)(=O)c2cccc(O)c2)CC1 |  | 15.8 µM (active)
COC(=O)[C@@H]1[C@@H](O)[C@]2(O)c3ccccc3O[C@]2(c2ccccc2)[C@H]1c1ccccc1 | -3% [at 11.4 µM] | 
COC(=O)C(Cc1c[nH]c2ccccc12)NC(=O)C(C)C (stereo not drawn) |  | inactive
CCC(C)NS(=O)(=O)c1ccc(OCC(=O)Nc2ccc3c(c2)OCCO3)cc1 (stereo not drawn) |  | inactive
COc1ccc2nc(C)cc(SCC(=O)Nc3c(C)cc(C)cc3C)c2c1 |  | inactive
Nc1ccccc1N=Nc1c(S(=O)(=O)O)cc2cc(S(=O)(=O)O)cc(O)c2c1O | -13.1% [at 11.4 µM] | 
CCCCNc1nc(-c2ccccc2)c(C(=O)OCC)cc1C#N |  | inactive
Cc1ccccc1/C=N\NC(=O)c1csnn1 |  | inactive
CCOc1ccc(CNC(=O)C2CC(=O)N(C3CCCC3)C2)cc1OC (stereo not drawn) |  | inactive
Cc1cc(C(=O)N/N=C/c2cccc(OC(=O)c3ccco3)c2)n[nH]1 |  | 17.8 µM (active)
CC(=O)NS(=O)(=O)c1ccc(NC(=S)NC(=O)C(C)(C)C)cc1 |  | inactive
COc1ccc(-n2c(=O)c(C)nc3cnc(N(C)C)nc32)cc1 |  | inactive
Clc1ccc2c(c1)N(CCCN1CCCC13CCCCC3)c1ccccc1S2 |  | 0.00794 µM (active)
COc1ccc2[nH]cc(CCNc3ccnc(-c4ccccc4Cl)n3)c2c1 |  | 20 µM (active)
COc1ccc(S(=O)(=O)NC2(C(F)(F)F)N=C3SCCN3C2=O)cc1 (stereo not drawn) |  | inactive
CCNc1ncc2nc(-c3cc(F)cc(F)c3)c(=O)n(CCc3ccccc3)c2n1 |  | 15.8 µM (active)
COc1ccc2[nH]cc(CCNc3ncnc4ccc(-c5ccoc5)cc34)c2c1 |  | 5.01 µM (active)
COC(=O)[C@@]1(Cc2ccc(OC)cc2)[C@H]2c3cc(C(=O)N4CCCC4)n(Cc4cc(F)cc5c4OCOC5)c3C[C@H]2CN1C(=O)c1ccccc1 |  | inactive
COC(=O)c1ccc(/C=N\NC(=O)c2ccc(C)cc2Cl)cc1 |  | inactive
CCOC(=O)[C@H](CCc1ccccc1)N[C@@H](C)C(=O)N1CCC[C@H]1C(=O)O | 3.29% [at 25.6 µM] | 
CN1C(=O)C(CC(=O)Nc2ccc(F)cc2)N(CCCc2ccccc2)C1=S (stereo not drawn) |  | 2 µM (active)
COc1ccc(CN2CN(c3ccc(Cl)cc3)C(=O)N(n3cnnc3)C2)cc1 |  | inactive

Compound | activity, negative = inhibition | AC50
N#Cc1c(-n2ccnc2)cccc1-n1ccnc1 |  | 6.31 µM (active)
CC[N+](CC)(CC)CCOc1cccc(OCC[N+](CC)(CC)CC)c1OCC[N+](CC)(CC)CC | 6.01% [at 25.6 µM] | 
Cc1ccc(-c2cc(C(=O)NCc3ccco3)c3ccccc3n2)s1 |  | inactive
CCCCOC(=O)Nc1nc2ccccc2s1 |  | inactive
CCCCCCN(CCCCCC)C(=O)Cc1c(-c2ccc(Cl)cc2)[nH]c2ccc(Cl)cc12 |  | inactive
COc1ccc2c(c1)OC1=C(C(=O)CCC1)C2C1=C(O)CCCC1=O (stereo not drawn) |  | inactive
O=C(CCn1nc(-c2ccc(Cl)cc2)ccc1=O)N1CCOCC1 |  | inactive
Cc1cccc(OCCSCc2nc3ccccc3[nH]2)c1 |  | 0.282 µM (active)
CCNC(=O)CSc1nnc(C2CC2)n1-c1ccccc1 |  | inactive
CC(=O)NCCc1c(Cc2ccccc2)[nH]c2ccccc12 |  | inactive
COc1ccccc1-c1cncnc1NCc1cccc(C)c1 |  | 20 µM (active)
c1cncc(-c2cc(-n3ccnc3)ncn2)c1 |  | 15.8 µM (active)
Cn1cccc1C(=O)N1CCC2(CC1)CCN(c1cccc(-c3ccccc3)c1)CC2 |  | inactive
COc1cc(/C=C/C(=O)N2CCN(CC(O)COc3ccccc3)CC2)cc(OC)c1OC (stereo not drawn) |  | inactive
Cc1cc(=O)n2c3ccccc3n(CC(O)CN3CCCCC3)c2c1C#N (stereo not drawn) |  | 8.91 µM (active)
CCSc1nc2c(c(=O)[nH]1)C(c1ccncc1)C(C(=O)OC(C)C)=C(C)N2 (stereo not drawn) |  | inactive
Cc1cccc(NC(=O)CSc2nnc(-c3ccco3)c(-c3ccco3)n2)c1C |  | 12.6 µM (active)
OC[C@@H]1O[C@@H](n2cnc3c(NC4CCCC4)ncnc32)[C@@H](O)[C@H]1O |  | inactive
CC(C)(C)CC(C)(C)c1ccc(OCOCCOCCO)c(Cc2cc(C(C)(C)CC(C)(C)C)cc(Cc3cc(C(C)(C)CC(C)(C)C)ccc3OCOCCOCCO)c2OCOCCOCCO)c1 |  | inactive
O=[N+]([O-])c1ccc(N2CCCC2)cc1NCc1ccccc1 |  | inactive
O=c1[nH]c(SCc2ccccc2[N+](=O)[O-])nc2nc[nH]c12 | -3.83% [at 11.4 µM] | 
COc1ccc(CC(NC(C)=O)C(=O)NC2CCN(C(=O)Nc3ccc(Cl)cc3)CC2)cc1OC (stereo not drawn) |  | inactive

Compound | activity, negative = inhibition | AC50
CN1CCN(NC(=O)c2ccccc2F)CC1 |  | inactive
O=[N+]([O-])c1cccc(/C=N/Nc2cc(Cl)nc(-c3ccccc3)n2)c1 |  | inactive
O=C(O)[C@@H]1CCCNC1 |  | inactive
Cc1ccc(/C(C#N)=C/c2cccc([N+](=O)[O-])c2)cc1 | 8% [at 11.4 µM] | 
COc1cccc(-c2cncnc2NCCN2CCOCC2)c1 |  | 10 µM (active)
Cc1cc(C)nc(NC(=O)c2cccc([N+](=O)[O-])c2C)n1 |  | inactive
CN(C)c1ccc(-c2nccc(NCc3ccccc3)n2)cc1 |  | 3.16 µM (active)
Cc1ccc(-n2ncc3c(=O)n(CC(=O)NCC4CCCO4)cnc32)cc1 (stereo not drawn) |  | inactive
CCCNC(=O)Nc1ccc2c(c1)nc(C)n2C |  | inactive
O=C(O)c1cc([N+](=O)[O-])ccc1NCCCc1ccccc1 |  | inactive
O=C(NCC1CCCO1)c1ccc2c(=O)n(Cc3ccco3)c(SCC(=O)N3CCCC3)nc2c1 (stereo not drawn) |  | inactive
CS(=O)(=O)N1CCC[C@@]2(CCN(C(=O)Nc3ccccc3)C2)C1 |  | inactive
CCCc1cc(=O)oc2cc(OCC(=O)N3CCc4ccccc43)ccc12 |  | inactive
N[C@@H](Cc1cccc([N+](=O)[O-])c1)C(=O)O | 1.07% [at 11.4 µM] | 
Clc1ccc(-c2cc3ccccc3[nH]2)cc1 |  | inactive
Cc1cc(C)n(CC(=O)N/N=C/c2ccco2)n1 |  | inactive
COc1ccccc1NC(=O)c1nn(-c2cccc(C(F)(F)F)c2)ccc1=O |  | inactive
Cc1ccc(S(=O)(=O)Oc2cc(S(=O)(=O)O)cc3cc(S(=O)(=O)O)cc(N)c23)cc1 | 8.03% [at 11.4 µM] | 
O=C(Nc1cccc(Br)c1)/C(=C\c1cccnc1)NC(=O)c1ccco1 |  | inactive
COc1ccccc1C(OC(=O)c1cccs1)C(=O)NCC1CCCO1 (stereo not drawn) |  | inactive
NC(=O)CNC(=O)[C@@H]1CC2(CC(c3ccccc3)=NO2)CN1C(=O)c1ccc(Br)cc1 (stereo partly drawn) |  | inactive
COc1c(NC(C)=O)c2ccccc2c2ccccc12 | -0.0075% [at 11.4 µM] | 

Compound | activity, negative = inhibition | AC50
CCC(=O)NC(=S)N1CCN(c2ccc([N+](=O)[O-])cc2Cl)CC1 |  | inactive
CC1(C)Oc2ccc(NC(=O)c3ccco3)cc2O1 |  | inactive
O=C1c2cccnc2C(O)N1C1CCCCC1 (stereo not drawn) |  | inactive
CCS(=O)(=O)N1CCC[C@H]2CN3CCc4cc(OC)ccc4[C@@H]3C[C@@H]21 |  | inactive
COc1cccc(-c2nccc(NCc3cccs3)n2)c1 |  | 0.316 µM (active)
Cc1o[nH]c(=O)c1CC[C@H](N)C(=O)O |  | inactive
CCN(CC)CCOC(=O)C(c1ccccc1)c1ccccc1 |  | 5.01 µM (active)
CC(C)C(=O)Nc1ccc(Sc2ccc(F)cc2)cc1 |  | inactive
Cc1ccc(OCC(=O)Nc2ccc(S(=O)(=O)Nc3onc(C)c3C)cc2)cc1 |  | inactive
FC(F)(F)c1ccccc1-c1nc(NC2CCNCC2)c2ccccc2n1 |  | inactive
O=C1Nc2ccccc2C1=Nc1ccc(S(=O)(=O)Nc2nccs2)cc1 | 16.3% [at 11.4 µM] | 
CCNc1ncc2nc(-c3ccc(OC)cc3)c(=O)n(Cc3cccc(OC)c3)c2n1 |  | inactive
COc1ccc(CNc2nc3nc4c(c(=O)n3[nH]2)CCC4)cc1 |  | inactive
S=c1c2[nH]cnc2ncn1CCSc1ncnc2nc[nH]c12 | 8.54% [at 11.4 µM] | 
COc1ccc(-c2nc(N)c3ncn([C@H]4O[C@@H](CO)[C@@H](O)[C@@H]4O)c3n2)cc1 | 1.32% [at 11.4 µM] | 
N#CC(c1ccc(Cl)cc1)(c1ncc(C(F)(F)F)cc1Cl)N1CCOCC1 (stereo not drawn) |  | inactive
CSc1nc2n(n1)C(c1cc(Br)ccc1F)C(C(=O)N(C)C)=C(C)N2 (stereo not drawn) |  | inactive
Oc1cc2c(cc1O)CN(C(=S)NCCc1ccc(Cl)cc1)CCC2 |  | 12.6 µM (active)
CCOc1ccc(OCCOCCN2CCc3ccccc3C2)cc1 |  | 1.12 µM (active)
COc1ccc([N+](=O)[O-])cc1COc1ccc2c(-c3ccccc3)cc(=O)oc2c1 |  | inactive
Cc1[nH]n(C(C)(C)C)c(=O)c1Sc1ccccc1 |  | inactive
Cc1ccccc1-c1cncnc1NC1CCNCC1 |  | 10 µM (active)

Compound | activity, negative = inhibition | AC50
Cc1cc(C(F)F)n2ncc(C(=O)NCc3ccccc3C(F)(F)F)c2n1 |  | 5.01 µM (active)
CN(C)CCOC(=O)c1ccc(N)cc1 | 11.9% [at 11.4 µM] | 
CC(C)CCOc1ccc(NC(=O)C2OC3OC(C)(C)OC3C3OC(C)(C)OC23)cc1 (stereo not drawn) |  | inactive
COc1cccc(Cn2c(=O)c(-c3ccc(Cl)cc3)nc3cnc(N4CCN(C)CC4)nc32)c1 |  | inactive
Cc1cccc(C)c1NC(=O)C(c1ccccc1)N1CCC1=O (stereo not drawn) |  | inactive
CN(Cc1ccccc1)S(=O)(=O)c1ccc(OCC(=O)N2CCOCC2)cc1 |  | inactive
NC(=O)Nn1c(CCC(=O)O)ccc1-c1ccc(F)cc1 |  | inactive
COCCn1nc2cc(C(=O)NCc3cc(C(F)(F)F)cc(C(F)(F)F)c3)ccc2c1OC |  | 2.51 µM (active)
COc1ccc(-c2nc3ccccc3c(=O)n2N)cc1 |  | inactive
CN(Cc1ccco1)c1ncncc1-c1ccc2c(c1)OCO2 |  | 1.26 µM (active)
Cc1cccc(NC(=S)NC(=O)CCc2ccccc2)c1 |  | inactive
C=CCN(CC=C)C(=S)NC(=O)c1ccc(OC)c(Br)c1 |  | 0.708 µM (active)
C[C@@H]1O[C@H](O[C@@H]2[C@H](C)O[C@H](O[C@@H]3[C@H](C)O[C@H](O[C@H]4CC[C@]5(C)[C@@H](CC[C@@H]6[C@H]5C[C@@H](O)[C@]5(C)[C@@H](C7=CC(=O)OC7)CC[C@]65O)C4)C[C@@H]3O)C[C@@H]2O)C[C@H](O)[C@@H]1O |  | inactive
CC[N+](CC)(CC)CC(=O)Nc1c(C)cccc1C |  | inactive
COc1ccc(/C=N/n2cnc3c([nH]c4ccc(Br)cc43)c2=O)cc1CN1CCOCC1 |  | inactive
COc1ccc(Nc2ncc3nc(-c4cccs4)c(=O)n(Cc4cccc(OC)c4)c3n2)cc1 |  | inactive
C=CCNC(=O)c1csc(-c2ccccc2)n1 |  | inactive
O=c1c(-c2ccccc2)nc2cnc(N3CCNCC3)nc2n1Cc1ccc(F)cc1 |  | inactive
COc1cc(/C=C(\C#N)C(=O)NCC2CCCO2)c([N+](=O)[O-])cc1OC (stereo not drawn) |  | inactive
NCCCNCCCCNCCCN |  | inactive

Source: PubChem BioAssay AID1851 (National Center for Advancing Translational Sciences (NCATS), 2009)
